From PubChem BioAssay
hNpr1 antagonist: antagonists of human natriuretic peptide receptor Npr1 | P16066 | HEK293 hNpr1 GloSensor cGMP, ANP-stimulated luminescence | Potency, µM (top dose mostly 46.3 µM), actives largely listed as inhibitors | 1.6% of 76,000 active | AID 1347048; calls by dose curve; further: nearly all actives have a fitted effect of over 60% in size
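HEK293 cells stably expressing human Npr1 and cGMP GloSensor pGS-40F, loaded 2 h with 2% GloSensor reagent, given compound 30 min at room temperature. Luminescence read before and 20 min after 0.1 nM hNppA.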
HEK cytotox: cytotoxic compounds in HEK 293 cells. HEK 293 viability, ATP luminescence (CellTiter-Glo), 48-72 h. 6.6% of 94,000 active. Potency, µM (doses to about 115 µM), actives largely listed as inhibitors. AID 1345083; further: nearly all actives have a fitted effect of over 60% in size
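Pintool-delivered compounds were incubated with HEK 293 cells (250 cells/well) at 37 degree Celsius for 48 or 72 hr. ATP-dependent luminescence (CellTiter-Glo) then reported remaining viable cells.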
NIH3T3 tox: cytotoxic compounds in NIH 3T3 cells. NIH 3T3 viability, CellTiter-Glo ATP luminescence, 48-72 h. Potency, µM (highest dose often 96.7 µM), actives largely listed as inhibitors. 4.3% of 94,000 active. AID 1345082; further: nearly all actives have a fitted effect of over 55% in size
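Luminescent ATP readout (CellTiter-Glo, 10 min RT) after 48 or 72 hr compound exposure of NIH 3T3 cells seeded at 400 cells/well in 1536-well format; quantitative HTS.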
GPT2 inhibitor: inhibitors of human GPT2 alanine aminotransferase; Potency, µM (titrated, usually from 57.7 µM), most hits filed as inhibitors; Q8TD30; 0.25% of 100,000 active; Recombinant GPT2, coupled pyruvate oxidase/HRP Amplex Red fluorescence; further: nearly all actives have a fitted effect of over 60% in size
Target sequence (Q8TD30 whole entry, looked up): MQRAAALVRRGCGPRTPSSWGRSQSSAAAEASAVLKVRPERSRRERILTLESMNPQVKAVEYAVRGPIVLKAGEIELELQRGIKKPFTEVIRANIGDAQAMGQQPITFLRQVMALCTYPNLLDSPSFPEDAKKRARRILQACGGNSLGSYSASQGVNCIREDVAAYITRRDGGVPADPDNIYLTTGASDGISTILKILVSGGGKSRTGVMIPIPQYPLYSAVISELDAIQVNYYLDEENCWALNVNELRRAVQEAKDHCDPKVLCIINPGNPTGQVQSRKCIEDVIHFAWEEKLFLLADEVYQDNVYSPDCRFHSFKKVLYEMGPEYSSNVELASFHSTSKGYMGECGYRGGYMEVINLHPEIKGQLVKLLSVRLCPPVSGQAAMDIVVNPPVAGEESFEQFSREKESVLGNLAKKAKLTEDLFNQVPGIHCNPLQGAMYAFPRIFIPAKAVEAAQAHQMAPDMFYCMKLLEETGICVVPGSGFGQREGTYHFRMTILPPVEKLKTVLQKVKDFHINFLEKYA
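Recombinant GPT2 (10ng/uL) with 250uM a-KG and 2mM L-alanine, 30 min at room temperature, in HEPES pH 7.5 buffer. Pyruvate detected by pyruvate oxidase/HRP/Amplex Red fluorescence after 30 min in the dark; AOA (50uM) as positive control.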
Luciferase inh: blocks purified firefly luciferase enzyme activity; P08659; purified P. pyralis luciferase, luminescence, biochemical; Potency, µM (series often up to 115 µM), actives largely listed as inhibitors; 2.5% of 76,000 active; further: nearly all actives have a fitted effect of over 65% in size
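Inhibitors were tested against purified firefly luciferase in a biochemical, low-substrate format (both substrates at 10uM) and luminescence measured with a CCD imager.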
A number is an active result; 0 = inactive; ? = inconclusive; - = no result given; ! = not active in a repeat. Only some compounds are listed: those with a hit (about 10% of all), similar ones and a draw of the others. Unless noted, the call rests on the fitted dose curve; in most records, active means well fitted curve in the direction sought with a large enough effect; inconclusive means small, poorly fitted or top-dose-only effect, or another doubt; inactive means no such curve, though single readings can be large; an effect the other way counts as inactive or inconclusive.

SMILES	hNpr1 antagonist	HEK cytotox	NIH3T3 tox	GPT2 inhibitor	Luciferase inh
CC1(c2ccccc2)N(Cc2ccccc2)C(=O)OC12CCN(C(=O)Cc1ccc(O)cc1)CC2 (centres undefined)	0	?	6.3µM	0	0
Cc1ccccc1Oc1c(CCC(=O)N2CCSCC2)c(C)nn1-c1ccc(F)cc1	0	?	?	0	0
O=C(CCNc1c(-c2cccc(F)c2)nc2cnccn12)NCc1ccc(Cl)cc1	0	?	0	?	0
COc1ccc(F)cc1-c1ccc(CN2CCCCC2C(=O)NCc2cccnc2)cc1 (centres undefined)	-	50µM	?	-	-
COc1ccc2c3c1CN(C(=O)NCc1ccccc1)CC3=CC(C)(C)CO2	-	40µM	?	-	-
Cc1nn(Cc2ccccc2)c(C)c1[C@@H]1C=C[C@@H](NC(=O)c2ccco2)C1	0	71µM	?	0	0
CC(=O)N1CCC2(CC1)OC(=O)N(Cc1ccccc1)C2(C)c1ccccc1 (centres undefined)	0	0	25µM	0	0
CN(Cc1ccc(-c2ccccc2)cc1)Cc1ccccn1	0	50µM	?	0	50µM
COc1nccc(N2CCC(CC(=O)NCCN3CCC(C)CC3)CC2)n1	0	0	0	0	0
Cn1ccc(C(=O)N2CCC3(CC2)OC(=O)N(Cc2ccccc2F)C3(C)c2ccccc2)n1 (centres undefined)	0	0	?	0	0
Cc1nn(-c2ccc(F)cc2)c(Oc2cccc(F)c2)c1CCC(=O)N(C)C(C)C	0	50µM	?	0	0
COc1ccc(C(=O)N2CCN3C(=O)c4cc(-c5ccc(Cl)cc5)ccc4NC(=O)[C@@H]3C2)cc1	0	32µM	28µM	0	0
CC1(COc2ccccc2)COc2ccc(C(=O)Nc3ccc4[nH]ccc4c3)cc2N1 (centres undefined)	?	45µM	35µM	0	?
COC(=O)Nc1nc2ccc(S(=O)c3ccccc3)cc2[nH]1 (centres undefined)	-	-	-	0	-
C=CCOc1c(OC)ccc2c1CN(Cc1ccccc1)C(=O)CCN2CC(C)O (centres undefined)	-	0	?	-	-
CC(C)(C)c1cc(C(=O)N2CCCC2)nn2cccc12	-	?	28µM	0	-
CC(=O)Nc1ccc(CN2CCC3(C2)C(=O)N(C)c2ccccc23)cc1 (centres undefined)	0	0	0	0	0
COc1ccccc1-c1cccc(CN2CCCC(C(=O)NC3CCCC3)C2)c1 (centres undefined)	-	35µM!	35µM!	?	-
COc1ccc(CNC(=O)c2noc(-c3ccc(C)cc3)n2)cc1OC	13µM	?	?	0	?
COCC1CN(Cc2cccc(C(F)(F)F)c2)CC12CCNCC2 (centres undefined)	0	89µM	?	0	0
O=C(NCc1ccc(-c2cnc3c(Oc4ccccc4)nccn23)cc1)c1cccc(O)c1	?	?	?	0	0
Cc1cccc(C(=O)N2CCCCCC2c2nnc(-c3ccccc3)o2)c1 (centres undefined)	0	?	?	0	0
Cc1nnc(-c2cc(-c3cnn(C)c3)ccn2)n1Cc1ccccc1	0	0	45µM	0	0
O=c1[nH]c(C2CCCN(Cc3cccc(-c4ccsc4)c3)C2)nc2ccc(F)cc12 (centres undefined)	0	22.4µM	28.2µM!	0	0
CCOc1ccc(-c2ccc(Cn3c(CC(C)(C)C(=O)O)c(SC(C)(C)C)c4cc(OCc5ccc(C)cn5)ccc43)cc2)cn1	-	-	-	0	-
SMILES	hNpr1 antagonist	HEK cytotox	NIH3T3 tox	GPT2 inhibitor	Luciferase inh
COc1cccc(C(=O)NCCNC(=O)c2cccc(-c3cc(F)ccc3OC)c2)c1	-	?	45µM	0	-
CNC(=O)CCn1ncc2cc(OCc3ccccc3-c3ccsc3)ccc21	0	89µM	?	0	50µM
O=C(NCCN1CCOCC1)C1CCc2nnc(-c3ccc(F)cc3)n21 (centres undefined)	-	0	0	0	-
Cc1cc(C)n(CC(=O)N2CC(N(C)Cc3cccnc3)C2)n1	0	0	0	0	35µM
COc1cccc(-c2ccc3onc(C)c3n2)c1	0	?	?	0	?
Cc1ccc(C(=O)N2CC(c3nnc(-c4ccncc4)o3)C3(CCOCC3)C2)s1 (centres undefined)	0	0	0	0	0
NCCCN1C(=O)CC[C@H]2CN(C(=O)CN3CCNC(=O)C3)CC[C@H]21	0	0	0	0	0
Cc1cc(-c2ccc(CC(=O)Nc3ccc(-c4cccnc4)cc3)cc2)ccn1	-	-	-	0	-
COCCN1C(=O)CS(=O)C12CCN(C(=O)Nc1ccccc1F)CC2 (centres undefined)	0	0	0	?	0
Cc1ccnc(NC(=O)C2CC(=O)N(c3n[nH]c4cccc(F)c34)C2)c1 (centres undefined)	0	28µM	?	0	0
COc1cncc(Nc2ncc(-c3ccccc3OC)c3c2OCC3)c1	0	?	71µM	0	0
COCCN1Cc2ccc(NCc3ccccc3)nc2C(C)(C(=O)Nc2ccc(F)cc2)C1 (centres undefined)	0	?	?	0	0
CN(Cc1ccc(N2CCCCC2)cc1)C(=O)CCC[C@H]1NC[C@@H]2C[C@H]1CN(Cc1ccccc1)C2	0	?	17.8µM	0	0
Cc1noc(C)c1-c1cc2cc(C(C)C)oc2c(NCCN2CCOCC2)n1	0	?	?	0	0
COc1ccccc1-c1ccc2c(C(=O)NCCCc3ccccc3)nn(C)c2n1	-	?	?	0	-
COc1ccccc1CN1CCc2nc(C(=O)N3CCOCC3)oc2CC1	0	100µM	?	0	0
CC(C)C(=O)N1CCC(Oc2ccccc2)C1 (centres undefined)	0	0	0	0	0
COCCOC1CCOC2(CCN(C(=O)Cc3ccccc3)CC2)C1 (centres undefined)	0	0	0	0	0
COCC1CN(C2CCC2)CC12CCN(C(=O)CCCc1ccccc1)CC2 (centres undefined)	-	32µM	?	0	-
COc1cccc(C2CCN(Cc3cn(-c4ccccc4)nn3)C2)c1OC (centres undefined)	0	79µM	?	0	0
COC(=O)C1=CO[C@@H](O[C@@H]2O[C@H](CO)[C@@H](O)[C@H](O)[C@H]2O)/C(=C\CO)[C@@H]1CC(=O)OCCc1ccc(O)cc1	-	-	-	0	-
CC(C)Oc1ccc(CN2CCC(CO)(CN3CCCC3)CC2)cc1Cl	0	25µM	32µM	0	0
CNC(=O)N1CCC(C2CCN(C(=O)c3cccs3)C2)CC1 (centres undefined)	0	0	0	0	0
O=C(C1CCOC1)N1CC(Oc2cccc(-c3nc(-c4ccccc4)no3)c2)C1 (centres undefined)	0	?	?	0	45µM
